Source: PubChem (several laboratories)
A selection: hits, their analogues and other compounds. The true share with any hit is near 1.5%.
CD11b adhes enh = enhancers of human CD11b/CD18 binding to fibrinogen | P05107+P11215 | actives 0.07% (n = 93,000) | K562 CD11b/CD18 adhesion to fibrinogen, ATPlite luminescence | activation, % at 10 µM;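 active means 10 µM primary screen giving 50% or more activity, confirmed by 40% or more on retest at that dose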
Target sequence (P05107 whole entry, looked up, other chains not shown): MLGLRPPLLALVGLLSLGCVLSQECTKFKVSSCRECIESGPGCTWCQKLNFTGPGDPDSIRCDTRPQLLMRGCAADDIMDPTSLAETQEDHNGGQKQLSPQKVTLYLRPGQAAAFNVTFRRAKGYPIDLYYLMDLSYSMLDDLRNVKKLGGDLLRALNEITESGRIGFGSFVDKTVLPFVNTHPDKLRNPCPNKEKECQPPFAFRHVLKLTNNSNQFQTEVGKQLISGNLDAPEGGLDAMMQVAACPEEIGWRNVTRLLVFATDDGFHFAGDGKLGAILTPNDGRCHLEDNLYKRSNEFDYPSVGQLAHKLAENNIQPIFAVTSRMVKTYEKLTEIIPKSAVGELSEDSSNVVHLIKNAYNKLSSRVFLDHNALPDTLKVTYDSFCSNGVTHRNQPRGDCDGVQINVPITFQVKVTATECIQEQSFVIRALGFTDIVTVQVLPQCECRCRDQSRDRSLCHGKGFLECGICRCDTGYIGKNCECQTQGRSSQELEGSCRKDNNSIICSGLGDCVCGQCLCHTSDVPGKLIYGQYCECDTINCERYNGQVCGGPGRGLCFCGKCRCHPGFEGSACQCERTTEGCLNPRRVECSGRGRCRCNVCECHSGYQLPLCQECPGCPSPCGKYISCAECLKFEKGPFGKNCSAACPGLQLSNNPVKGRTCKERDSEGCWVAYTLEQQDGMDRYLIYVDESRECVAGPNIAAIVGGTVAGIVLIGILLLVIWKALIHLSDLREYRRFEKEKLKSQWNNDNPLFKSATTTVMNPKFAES
GALR2 agonist = agonists of human galanin receptor 2 (GALR2). O43603. GALR2-expressing cells, agonist activation read-out. activation, % (test concentration not listed). actives 0.48% (n = 140,000). AID 803; in the data active means activation above about 5%, passing the limit was not always enough;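 further: 0% = vehicle buffer wells and 100% = reference agonist at full effect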
S1P2 antag = blocks the human S1P2 receptor; O95136; actives 0.21% (n = 97,000); inhibition, % at 5 µM; cell-based S1P2 antagonist assay, inhibition at 5 uM; in the data active means inhibition above about 45%;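 further: CRE beta-lactamase reporter cells expressing human S1P2 stimulated with S1P; 0% = agonist at EC80 alone and 100% = agonist plus reference antagonist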
S1P2 agonist = S1P2 (human) receptor agonism; O95136; S1P2-expressing cell line, agonist reporter read-out; activation, % at 4.5 µM; actives 0.46% (n = 97,000); AID 729; in the data active means activation above about 16%;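 further: 0% = vehicle low control and 100% = maximal reference agonist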
CD11b adhes inh = inhibitors of human CD11b/CD18 binding to fibrinogen; K562 CD11b/CD18 adhesion to fibrinogen, ATPlite luminescence; Mn2+ added to activate the integrin; P05107+P11215; AID 1497; actives 0.54% (n = 93,000); inhibition, % at 10 µM;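 active means primary inhibition of 50% or more at 10 µM, then 40% or more on retest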
GALR2 antag = antagonists of human galanin receptor 2 (GALR2); O43603; GALR2-expressing cells, antagonist mode; inhibition, % at 4 µM; actives 0.39% (n = 140,000); AID 828; in the data active means inhibition above about 27%;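 further: cells stimulated with galanin 1-16 at roughly its EC80; 0% = agonist challenge control and 100% = basal control without agonist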
An asterisk follows results filed as active; . = no result given.

SMILES	CD11b adhes enh	GALR2 agonist	S1P2 antag	S1P2 agonist	CD11b adhes inh	GALR2 antag
Nc1nc(-c2ccc3ccccc3c2)c(C2(O)C(=O)Nc3c(Br)cc(F)cc32)s1 (stereo unspecified)	-6	-2	19	-7	12	-3
CCN(CC)c1ccc(NC(=O)COc2ccc(C#N)cc2)cc1S(=O)(=O)Nc1ccc(OC)cc1	.	-3	.	.	.	0
Cc1nnc(Sc2nc3c(c(=O)[nH]c(=O)n3C)n2CCCc2ccccc2)s1	1	-3	-31	27*	-13	-5
O=C(CSc1n[nH]c(-c2ccco2)n1)Nc1sc2c(c1C(=O)Nc1ccccc1)CCCC2	-2	-1	-15	-3	37	-3
CCN(C(=O)CN1CCN(S(=O)(=O)c2ccccc2C(F)(F)F)CC1)c1c(N)n(Cc2ccccc2)c(=O)[nH]c1=O	.	-2	.	.	.	5
Cc1cc([N+](=O)[O-])cnc1Sc1nccn1C	.	-2	.	.	.	4
CCOc1ccc(/C=C/[N+](=O)[O-])c2ccccc12	3	-3	2	0	2	5
CCOC(=O)C(C)Sc1cc(CS(=O)(=O)c2ccccc2)nc(-c2ccccc2)n1 (stereo unspecified)	.	-1	8	1	.	7
COc1ccc([N+](=O)[O-])cc1C(=O)Nc1ccc(OCC(=O)N2CCOCC2)cc1	.	-1	.	.	.	6
O=C(NCc1cccnc1)/C(=C/c1ccc(-c2cccc(C(F)(F)F)c2)o1)NC(=O)c1ccccc1	3	-2	-4	-3	0	9
Cc1cccc2nc(-c3ccccc3)nc(N[C@@H](CO)c3ccccc3)c12	.	0	.	.	.	0
O=C(Cc1c[nH]c2ccccc12)Nc1nc2ccccc2[nH]1	27	-2	10	609*	-4	18
O=C(COC(=O)c1ccccc1C(=O)c1ccc(Cl)cc1)NCCc1ccccc1	7	-1	.	.	16	7
Cc1ccc(-c2noc(CCC(=O)N3CCCc4ccccc43)n2)cc1	-3	-2	-6	43*	5	-8
CCN(CC)S(=O)(=O)c1cccc(C(=O)OCC(=O)c2ccc3c(c2)OCCO3)c1	.	0	.	.	.	2
Cn1c(SCC(=O)Nc2ncc(C(F)(F)F)cc2Cl)nnc1-c1ccc(Cl)cc1	.	0	.	.	.	4
O=C(Nc1ccc(Cc2ccncc2)cc1)c1ccc(S(=O)(=O)N2CCOCC2)cc1	-10	0	31	-4	93*	7
O=S1(=O)C=C(Sc2nc3ccccc3s2)c2ccccc21	2	0	.	.	-10	74*
CCN=c1scc(-c2ccc3c(c2)NC(=O)CO3)n1N=C1CCCC1	-8	0	10	-6	98*	11
CCOc1ccc(NC(=O)CCN2CCN(S(=O)(=O)c3ccc(Cl)cc3)CC2)cc1	0	269*	-1	-6	-23	-10
CC(C)(C)NC(=O)CSC(=Nc1ccc(F)cc1)NC#N	.	-2	-4	24*	.	-1
CCCCCOC(=O)C1=C(C)Nc2nnnn2C1c1ccccc1Cl (stereo unspecified)	2	3	-6	1	10	-14
CCCN1C=CC(=C2C(=O)c3ccccc3C2=O)C=C1	-10	-1	.	.	95*	15
CC1=C(C(=O)Nc2ccc(F)cc2)C(c2ccc(C)o2)C2=C(CC(C)(C)CC2=O)N1 (stereo unspecified)	-1	-1	11	21*	0	0
COc1nc(C)nc(NC(=O)NS(=O)(=O)c2ccc(C)cc2)n1	5	-1	2	26*	-6	1
SMILES	CD11b adhes enh	GALR2 agonist	S1P2 antag	S1P2 agonist	CD11b adhes inh	GALR2 antag
Cn1nnnc1SCC(=O)N1c2ccccc2Sc2ccccc21	0	-1	15	2	3	-5
CC1=CC(C)(C)N(S(=O)(=O)c2ccc(C)cc2)c2ccccc21	-5	0	-16	-2	52*	-8
CC(C)(C)C(=O)Nc1cc2nn(-c3ccccc3)nc2cc1Cl	-14	-1	-5	-7	99*	8
CC(C)CC(=O)n1sc(NC(=O)c2ccccc2)nc1=O	-7	-1	10	-4	55*	1
Cc1[nH]n(-c2ccc([N+](=O)[O-])cc2)c(=O)c1N=Nc1nc2ccccc2s1	.	0	-1	-1	.	4
COc1cccc2c1C(=O)c1c(O)c3c(c(O)c1C2=O)C[C@@](O)(C(C)=O)C[C@@H]3O[C@H]1C[C@H](N)[C@H](O)[C@H](C)O1	.	-2	.	.	.	98*
Cn1nc(C(=O)NCc2cccs2)c2ccccc2c1=O	.	0	.	.	.	13
